STK33 inh = inhibitors of human STK33 kinase | ADP-Glo luminescence, MBP substrate | inhibition, % at 12.5 µM | actives 0.44% (n = 27,000) | AID 2322; in the data active = inhibition above about 20%; inconclusive = no clear call, values can overlap the other calls
Target sequence (Q9BYT3 whole entry, looked up): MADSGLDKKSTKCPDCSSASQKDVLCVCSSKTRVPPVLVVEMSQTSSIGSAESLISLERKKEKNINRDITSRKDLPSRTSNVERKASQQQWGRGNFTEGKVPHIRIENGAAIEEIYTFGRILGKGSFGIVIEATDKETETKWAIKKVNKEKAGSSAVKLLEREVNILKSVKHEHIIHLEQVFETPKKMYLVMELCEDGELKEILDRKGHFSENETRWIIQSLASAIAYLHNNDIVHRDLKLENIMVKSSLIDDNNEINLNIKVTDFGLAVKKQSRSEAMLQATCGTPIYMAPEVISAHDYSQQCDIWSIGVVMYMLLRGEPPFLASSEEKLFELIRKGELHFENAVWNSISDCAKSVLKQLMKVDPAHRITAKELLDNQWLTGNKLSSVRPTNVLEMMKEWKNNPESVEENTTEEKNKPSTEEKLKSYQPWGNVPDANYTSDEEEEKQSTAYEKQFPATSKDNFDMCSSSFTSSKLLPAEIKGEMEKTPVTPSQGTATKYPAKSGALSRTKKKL
NOMO-1 viab = STK33 inhibitor candidate reducing NOMO-1 cell viability. NOMO-1 AML viability, CellTiter-Glo luminescence, 72 h. inhibition, % (test concentration not listed). actives 7.5% (n = 37,000). AID 2330; in the data active = inhibition above about 80%; inconclusive = no clear call, values can overlap the other calls
PD-1 reverse act = activators reversing PD-1 mediated T-cell inhibition. primary human CD4 T cells, PD-L1 beads, CellTiter-Glo 96 h. activation, % (no concentration beside the values). 29,000 tested, under 10 active. AID 2316; call rule not given here;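 note: 0% = median vehicle wells and 100% = positive control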
* hit, by the source's call; ? = inconclusive; . = no result given. The entries come from a sample that favours hits as a whole.

SMILES | STK33 inh | NOMO-1 viab | PD-1 reverse act
C[C@H]1CN([C@@H](C)CO)C(=O)c2cccc(NS(=O)(=O)c3ccccc3)c2O[C@@H]1CN(C)Cc1ccc(C(=O)Nc2ccccc2N)cc1 | . | ? | -2
CCCCCCC[C@@H](O)CC(=O)CCc1ccc(O)c(OC)c1 | -6 | 41 | 1
O=C(CC1(O)C(=O)N(Cc2ccc(Cl)c(Cl)c2)c2ccccc21)c1ccc2c(c1)OCCO2 (stereo not drawn) | 1 | 23 | 1
C[C@@H]1CN([C@H](C)CO)C(=O)Cc2cc(NS(=O)(=O)c3ccc(F)cc3)ccc2O[C@@H]1CN(C)Cc1ccc(Cl)c(Cl)c1 | 5 | 106* | 0
Cc1ccc(S(=O)(=O)N(C)C[C@H]2Oc3c(NC(=O)Nc4ccc(C(F)(F)F)cc4)cccc3C(=O)N([C@@H](C)CO)C[C@H]2C)cc1 | . | 119* | -7
COc1ccc(Cl)cc1NC(=O)CN(c1ccc(Cl)c(C(F)(F)F)c1)S(C)(=O)=O | 3 | 40 | .
C[C@H]1CN([C@@H](C)CO)C(=O)c2cc(NC(=O)c3ccncc3)ccc2O[C@@H]1CN(C)Cc1ccc(C(F)(F)F)cc1 | 1 | -4 | -1
C=C[C@@]1(C)CCC2=C([C@H]1OC(C)=O)[C@H](OC(C)=O)CC1[C@](C)(C(=O)OC)CC[C@H](OC(C)=O)[C@]21C (stereo partly drawn) | -1 | 21 | 1
O=C(Nc1cc(S(=O)(=O)c2ccccc2)cs1)c1ccc(Cl)cc1 | . | 92* | 0
COc1ccc(NC(=O)Nc2ccc3c(c2)C(=O)N([C@@H](C)CO)C[C@H](C)[C@H](CN(C)Cc2ccc(C(=O)Nc4ccccc4N)cc2)O3)cc1 | . | 50 | 1
C=CCn1c(=S)sc2c(Sc3nnc(-c4ccco4)o3)ncnc21 | . | 115* | -6
CCOc1ccc(-n2c(SCC(=O)N3CCOCC3)nnc2-c2ccncc2)cc1 | 1 | -17 | 1
CC(C)(C)c1ccc(C(=O)Nc2ccc(NC(=O)c3ccccc3F)cc2)cc1 | . | 125* | 0
COc1ccc(C)cc1NC(=O)CN(C1CCCCC1)S(=O)(=O)c1ccc(Cl)cc1 | -1 | 41 | 0
CC(C)NC(=O)Nc1cccc2c1O[C@H](CN(C)Cc1ccc(Cl)c(Cl)c1)[C@H](C)CN([C@@H](C)CO)C2=O | . | 12 | .
COc1cc(C(=O)NCc2ccccc2)cc(OC)c1OC | -2 | 32 | -1
C[C@@H]1CN([C@@H](C)CO)C(=O)c2cccc(NC(=O)Nc3ccc4c(c3)OCO4)c2O[C@@H]1CN(C)Cc1ccc(C(F)(F)F)cc1 | . | 82* | 1
Cc1cc(I)ccc1NC(=O)CN(c1ccc(Cl)c(Cl)c1)S(C)(=O)=O | -8 | 24 | 0
C[C@H](CO)N1C[C@H](C)[C@H](CN(C)Cc2ccc3c(c2)OCO3)Oc2ccc(NC(=O)CCCCCC(=O)Nc3ccccc3N)cc2CC1=O | . | 132* | 0
C[C@H]1CN([C@@H](C)CO)C(=O)c2cc(NC(=O)Nc3ccc(C(F)(F)F)cc3)ccc2O[C@@H]1CN(C)Cc1ccc2c(c1)OCO2 | 2 | 101* | -5
O=C(O)c1cc(N=Cc2ccccc2O)ccc1O | . | 0 | 0
C[C@H]1CN([C@@H](C)CO)C(=O)Cc2cc(NC(=O)Cc3cn(C)c4ccccc34)ccc2O[C@H]1CN(C)Cc1ccc2c(c1)OCO2 | 4 | 26 | 0
O=C(CSc1nc2cc(Cl)ccc2s1)Nc1ccc2c(c1)OCCO2 | 1 | -11 | 1
COC(=O)CNC(=O)c1cn(-c2ccccc2)nc1-c1ccc([N+](=O)[O-])cc1 | -1 | 3 | 1
COc1ccc(Cl)cc1Nc1nc(N)nc(-c2cc3ccccc3o2)n1 | -1 | 95* | .
SMILES | STK33 inh | NOMO-1 viab | PD-1 reverse act
CNC[C@H]1Oc2c(NC(=O)c3nc4ccccc4s3)cccc2C(=O)N([C@H](C)CO)C[C@@H]1C | . | 97* | 3
O=c1cc(CSc2n[nH]c(-c3cccs3)n2)c2ccc(O)cc2o1 | . | 15 | 0
C[C@H](CO)N1C[C@H](C)[C@H](CN(C)C(=O)Nc2ccc(C(F)(F)F)cc2)Oc2ccc(NC(=O)Nc3cccc4ccccc34)cc2CC1=O | 5 | 46 | .
COc1ccc(NC(=O)Nc2cccc3c2O[C@@H](CN(C)Cc2ccc(Cl)c(Cl)c2)[C@H](C)CN([C@@H](C)CO)C3=O)cc1 | . | 111* | -6
Cc1sc2ncnc(SCC(=O)Nc3ccc(F)cc3)c2c1C | 6 | 6 | -3
Cc1c(CNC(=S)Nc2cccc([N+](=O)[O-])c2)cnn1C | -3 | 0 | 0
CCCCC/C=C/C(=O)CCc1ccc(O)c(OC)c1 | -1 | 118* | 0
C[C@H](CO)N1C[C@H](C)[C@@H](CN(C)C(=O)Nc2ccc(C(F)(F)F)cc2)Oc2ccc(NC(=O)Nc3ccc(C(F)(F)F)cc3)cc2C1=O | 0 | 104* | -6
C[C@H](CO)N1C[C@H](C)[C@@H](CN(C)Cc2ccc(C(=O)O)cc2)Oc2c(NC(=O)Nc3cccc4ccccc34)cccc2C1=O | . | 11 | 1
O=C(CN(C1CCCCC1)S(=O)(=O)c1ccc(Cl)cc1)Nc1ccc(F)cc1F | 1 | 14 | 0
COc1ccc(S(=O)(=O)c2ccc(OC)cc2)cc1 | . | 30 | 1
COc1cc2ncnc(Nc3cccc(Br)c3)c2cc1OC | 0 | -3 | 6
C/C=C(/C)C(=O)OC1c2c(ccc3ccc(=O)oc23)OC(C)(C)C1OC(=O)/C(C)=C\C (stereo not drawn) | -2 | 111* | -7
C[C@@H]1O[C@@H](O[C@@H]2CC[C@@]3(C)C(CC[C@]4(C)C3CC=C3[C@@H]5CC(C)(C)CC[C@]5(C(=O)O[C@@H]5O[C@H](CO)[C@@H](O)[C@H](O)[C@H]5O)CC[C@]34C)[C@]2(C)CO)[C@H](O)[C@H](O[C@@H]2OC[C@@H](O)[C@H](O)[C@H]2O)[C@H]1O (stereo partly drawn) | -1 | 10 | 1
CCOC(=O)c1c(NC(=O)CC2NCCNC2=O)sc2c1CCCC2 (stereo not drawn) | 0 | 1 | -1
C[N+]1(CC(O)CN2CCCC2=O)CCCCCC1 (stereo not drawn) | . | -2 | 2
COc1ccc(OC)c(NC(=O)CNC(=O)c2ccc(Cl)cc2)c1 | 1 | 33 | -1
Cc1ccc2nc(-c3ccc(C)c(NC(=O)COc4ccc([N+](=O)[O-])cc4)c3)oc2c1 | 1 | 10 | 1
COc1ccccc1NC(=O)CSC1CC(=O)N(c2ccc(I)cc2)C1=O (stereo not drawn) | -1 | -14 | -1
Cc1cc(C(=O)Nc2cccc3c2O[C@@H](CN(C)Cc2ccc(Cl)c(Cl)c2)[C@@H](C)CN([C@H](C)CO)C3=O)n(C)n1 | . | 92* | -6

From PubChem BioAssay
